# Test results: PubChem BioAssay (NCI)
# About 83,000 compounds went through this panel and 20% of them were active in at least one assay; those are over-represented in the sample as a whole.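 Compound tested at a single concentration for 48 hours in 96-well plates; a percent growth value below 10 was scored as active.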 Values without a mark were called inactive. The source made the active and inactive calls.
# How the values were obtained:
# Experiment in all cases: NCI-60 one-dose screen, 48 h (100 = growth as untreated, 0 = no growth, -100 = all killed)
# Conditions in all cases: 10 µM unless noted
# [1] = test system: NCI-H23 lung
# [2] = test system: NCI-H226 lung
# [3] = test system: NCI-H322M lung
# [4] = test system: HOP-62 NSCLC
# [5] = test system: NCI-H460 lung
# [6] = test system: HOP-92 NSCLC
# [7] = test system: NCI-H522 lung
# [8] = test system: A549/ATCC NSCLC
# [9] = test system: 786-0 renal
# [10] = test system: COLO 205 colon
# [11] = test system: DU-145 prostate
# [12] = test system: K-562 leukemia
# [13] = test system: MALME-3M melanoma
# [14] = test system: MDA-MB-231 breast
# [15] = test system: RXF 393 renal
# [16] = test system: SF-268 CNS
# [17] = test system: SF-295 CNS
# [18] = test system: SF-539 CNS
# [19] = test system: UACC-257 melanoma
# [20] = test system: M14 melanoma
SMILES,growth [1],growth [2],growth [3],growth [4],growth [5],growth [6],growth [7],growth [8],growth [9],growth [10],growth [11],growth [12],growth [13],growth [14],growth [15],growth [16],growth [17],growth [18],growth [19],growth [20]
S=C(Nc1ccc(OCc2nc3ccc(Cl)cc3[nH]2)cc1)NC1CCCCC1,-68.3% (active),-1.48% (active),9.78% (active),-20.7% (active),-21.5% (active),-4.42% (active),-21.4% (active),15.6%,-20.6% (active),-68.4% (active),7.09% (active),5.65% (active),-21.6% (active),-76.3% (active),-52.3% (active),5.6% (active),-15.9% (active),-79.3% (active),33.3%,-37.2% (active)
CC(C)C[C@H](NC(=O)CNC(=O)C[C@H]1O[C@@H]2OC3(C)CC[C@H]4[C@H](C)CC[C@@H]([C@H]1C)[C@@]24O3)B(O)O,-37.1% (active),-36.2% (active),54.4%,-3.39% (active),9.47% (active),-18.8% (active),-74.3% (active),27.9%,16%,29.5%,42%,8% (active),-71.9% (active),-80.9% (active),-78.5% (active),-22.4% (active),-61.3% (active),-93.6% (active),-52.1% (active),-45.8% (active)
c1n[nH]cc1-c1nc2ccc3[nH]ncc3c2c2c1CC1(CC2)COC1,62%,66%,64%,77.7%,73.4%,92.1%,-24.6% (active),95.9%,60.6%,24.6%,62.7%,33.9%,29%,69.5%,-2.43% (active),63.6%,104%,26.6%,66.4%,31.9%
C[C@H]1[C@@H](CC(=O)N[C@@H](Cc2coc3ccccc23)B(O)O)O[C@@H]2OC3(C)CC[C@H]4[C@H](C)CC[C@@H]1[C@@]24O3,18.6%,-15.5% (active),74.9%,6.31% (active),17%,23.2%,-50% (active),31.6%,17.1%,23%,45%,14.8%,-41.6% (active),-68.3% (active),-59% (active),17.5%,-65.7% (active),-91.6% (active),-45.3% (active),-33.7% (active)
Cn1cc(-c2cc3nc(-c4c[nH]c5ccccc45)cc(N)n3n2)c2ccccc21,-56.9% (active),5.22% (active),19.4%,-68.2% (active),-75.5% (active),-29.4% (active),-65.5% (active),-81.7% (active),-90.6% (active),-88.8% (active),11.6%,-7.67% (active),-92.8% (active),-93.2% (active),82.7%,77.1%,-61.2% (active),-97.4% (active),-88.4% (active),-60.5% (active)
COc1c(B(O)O)cccc1-c1nc2ccc3cn[nH]c3c2c2c1CCCC2,72.8%,49.5%,67.7%,68.7%,56.8%,27.2%,62.6%,41.9%,31.8%,71.7%,69.1%,74.7%,87%,25.3%,-30.3% (active),50.3%,70%,9.76% (active),83.9%,88.4%
COc1ccc(NC(=O)CSc2nnc(-c3ccc(-c4nc5ccc(Cl)cc5[nH]4)cc3)o2)cc1,-15.7% (active),-18.8% (active),35%,-25.4% (active),-17.2% (active),4.79% (active),6.93% (active),1.75% (active),-64.4% (active),69.4%,8.29% (active),13.3%,0.449% (active),-30.2% (active),-37% (active),45.4%,43.8%,-91.1% (active),29%,13.5%
COc1ccc2c(c1)C(Sc1ccc(Br)cc1)c1c(nc(N)c(C#N)c1N)O2 (stereo not given),79.1%,83.1%,84.2%,93.7%,82.4%,111%,77.1%,89.7%,83%,90%,95.4%,69.1%,85.2%,79.2%,67.6%,75.2%,81.1%,88.8%,103%,85.6%
COc1cccc(-c2ccc(/C=N/NC(=O)c3[nH]c4ccc(Br)cc4c3-c3ccccc3)s2)c1,-41.9% (active),-1.63% (active),49.1%,14.6%,-15.4% (active),43.1%,-65.4% (active),10.7%,-12.2% (active),-28.7% (active),2.3% (active),15.7%,33.1%,-20.5% (active),-63% (active),-9.89% (active),-46.2% (active),-83.9% (active),45.7%,-4.68% (active)
C[C@@H](Nc1c(C#N)cnc2ccc(-c3cnc4[nH]ncc4c3)cc12)c1ccccc1,21%,-1.92% (active),-2.29% (active),35.4%,15.4%,-11.3% (active),13.1%,5.68% (active),11%,84.2%,12.3%,22.4%,-2.53% (active),9.96% (active),-15.1% (active),25.7%,-0.0923% (active),7.78% (active),32.5%,29.9%
Cc1ccc(C2CC(c3ccc(NC(=O)Nc4ccccc4)cc3)=NN2c2ccc(S(N)(=O)=O)cc2)cc1 (stereo not given),-95.8% (active),-80.4% (active),-96.5% (active),-72.9% (active),-86.1% (active),-81.3% (active),-84% (active),-61.4% (active),-87.9% (active),-66.3% (active),-76.2% (active),6.16% (active),-96.5% (active),-90.8% (active),-91.3% (active),-74.5% (active),-71.2% (active),-99.3% (active),-71.6% (active),-73.2% (active)
Cc1nc2sccn2c1-c1nnc(SCC(C)C)o1,85.9%,62%,82.1%,95.2%,97%,64.4%,71.5%,91.3%,82.3%,106%,99.1%,52.7%,97.8%,87.1%,104%,88.5%,86.1%,93.3%,98.7%,99.9%
Cc1cccc(-c2ccccc2Oc2ccc3nnc(Cl)n3n2)c1,96.8%,103%,99.9%,114%,109%,130%,102%,98.7%,98.8%,127%,111%,103%,94.4%,107%,107%,106%,95.3%,98.8%,99%,97.6%
COc1cc(CNC(=O)C[C@H](C)CCC=C(C)C)ccc1OCc1cn(-c2ccc(Br)cc2)nn1,60.1%,70.2%,99.6%,65.1%,74.2%,45.9%,41.6%,78.6%,68.7%,113%,92.7%,66.3%,85.4%,80.6%,61.8%,71.7%,63.2%,51.2%,86.3%,97.2%
Cc1ccc(S(=O)(=O)Nc2ccc(-c3ccc4c(c3)NC(=O)/C4=C\c3ccc[nH]3)cc2)cc1,33.8%,94%,68.3%,96.5%,22%,93.4%,87.2%,52.8%,101%,93.3%,65.6%,42.2%,90%,97.4%,96.4%,111%,93.8%,93.8%,110%,90.9%
N#Cc1c(-c2ccc(F)cc2)nc(SCc2ccccc2)nc1N1CCNCC1,-90.5% (active),-58.8% (active),-53.7% (active),-78.8% (active),-85.5% (active),-92.2% (active),-81.6% (active),-90.9% (active),-94% (active),-66% (active),-79.8% (active),-22% (active),-97.3% (active),-98.5% (active),-94.8% (active),-31.2% (active),-83% (active),-99.4% (active),-93.2% (active),-90.2% (active)
Oc1cncc(-c2ccc3ncnc(N4CCc5cc(F)c(Cl)cc54)c3c2)c1,47.8%,42.2%,54.4%,49.5%,39.2%,40.9%,68.4%,40.4%,35.4%,77%,49%,65%,70.8%,46.5%,46.4%,45.1%,57.6%,56%,90.9%,78%
O=C(CSc1nnc(-c2ccc(-c3nc4ccc(Cl)cc4[nH]3)cc2)o1)Nc1ccccc1,-41.5% (active),-23.7% (active),37.6%,-27.1% (active),-48.7% (active),2.36% (active),-3.89% (active),-31.9% (active),-59% (active),75.9%,6.69% (active),12.3%,2.32% (active),-52% (active),-40.6% (active),49.1%,75.7%,-92.8% (active),47.7%,4.09% (active)
CCN1CCN(Cc2ccc(C(=O)Nc3cccc(Nc4ccc5c(OC)cccc5n4)c3)cc2C(F)(F)F)CC1,-96.1% (active),-85.8% (active),-100% (active),-63.5% (active),-69% (active),-75.1% (active),-83.3% (active),-68% (active),-73% (active),-67.5% (active),-57.9% (active),0.423% (active),-94.8% (active),-94% (active),-93.3% (active),-19.1% (active),-95.3% (active),-100% (active),-82.8% (active),-74.8% (active)
Nc1cc(-c2c[nH]c3ccc(Cl)cc23)nc2cc(-c3c[nH]c4ccccc34)nn12,-56% (active),35.5%,5.87% (active),-48% (active),-65.9% (active),-22.8% (active),-75% (active),-8.14% (active),-52.1% (active),-86% (active),8.69% (active),6.27% (active),-68.2% (active),-79.2% (active),-21.5% (active),9.75% (active),-79.4% (active),-81.5% (active),-73.2% (active),-25.8% (active)
N#CC1=C(c2cccs2)Nc2c(c(-c3ccccc3)nn2-c2ccccc2)C12C(=O)Nc1ccc(Br)cc12 (stereo not given),2.18% (active),13%,26.9%,-75.2% (active),-46.7% (active),-24.7% (active),-12.4% (active),-9.72% (active),-22.7% (active),-83% (active),31.5%,2.75% (active),-18.7% (active),-34% (active),-39.7% (active),15.7%,-37.3% (active),-62.4% (active),35.8%,-72.1% (active)
CC1=C(C(=O)Nc2ccccc2)C(c2cccc(Cl)c2Cl)n2c(nc3ccccc32)N1 (stereo not given),61.3%,70.5%,60.3%,88.6%,25.7%,40.6%,25.3%,33.2%,53.4%,63.9%,71.1%,26.5%,71.4%,71.4%,34.5%,42.5%,47.1%,71.4%,60.8%,48.8%
O=C1/C(=C/c2cnc(-c3ccccc3)s2)SC(=S)N1Cc1ccc2c(c1)OCO2,47.1%,75.6%,92.2%,12.2%,97.2%,48.6%,47.5%,101%,31.2%,125%,86%,42.1%,70.2%,76.9%,10.5%,44.6%,9.27% (active),23.3%,108%,107%
O=c1[nH]c2ccccc2cc1COc1ccc(Nc2nccc(-c3ccc(Cl)cc3)n2)cc1,95.9%,103%,107%,87.1%,103%,97.7%,89.1%,101%,88.2%,116%,89%,95.2%,105%,105%,91.8%,105%,90.8%,91.6%,107%,107%
